# Results as given in PubChem BioAssay AID2284109 (EPA ToxCast).
# Active and inactive are the calls of the source. Rule for the calls: active = hit-call score of the fitted dose curve at least 0.9, where 1 is the maximum; inactive = score below 0.9.
# Target: human p38beta (SAPK2) CMGC Kinase, MAPK11 (gene 5600) (UniProt Q15759)
# Assay: ERF_KP_ENZ_hMAPK11: Eurofins (ERF) Enzymatic Radiometric [10 uM ATP] KinaseProfiler LeadHunter Assay for human p38beta (SAPK2) CMGC Kinase
# Description: ERF_KP_ENZ_hMAPK11 is a biochemical, single-readout assay that uses extracted gene-proteins in a cell-free assay. Measurements were taken 0.66 hour after chemical dosing in a 96-well plate. See SAPK2 (p38beta) Human CMGC Kinase Enzymatic Radiometric Assay [10 uM ATP], KinaseProfiler.ERF_KP_ENZ_hMAPK11 is an assay component calculated from the ERF_KP_ENZ_hMAPK11 assay. It is designed to measure enzyme activity using a type of enzyme reporter as detected by scintillation counting with radiometry technology.Data from the assay component ERF_KP_ENZ_hMAPK11 was analyzed at the assay endpoint, ERF_KP_ENZ_hMAPK11, in the positive analysis fitting direction relative to DMSO as the negative control and baseline of activity. Using a type of enzyme reporter, loss-of-signal activity can be used to understand changes in enzymatic activity as they relate to gene MAPK11. To generalize the intended target to other relatable targets, this assay endpoint is annotated to the kinase intended target family, where the subfamily is serine/threonine kinase.
# SAPK2b (h) is incubated with 25 mM Tris pH 7.5, 0.02 mM EGTA, 0.33 mg/mL myelin basic protein, 10 mM MgAcetate and [gamma-33P]-ATP (specific activity and concentration as required). The reaction is initiated by the addition of the Mg/ATP mix. […]
# Chain of human p38beta (SAPK2) CMGC Kinase, MAPK11 (gene 5600) (Q15759 whole entry, looked up): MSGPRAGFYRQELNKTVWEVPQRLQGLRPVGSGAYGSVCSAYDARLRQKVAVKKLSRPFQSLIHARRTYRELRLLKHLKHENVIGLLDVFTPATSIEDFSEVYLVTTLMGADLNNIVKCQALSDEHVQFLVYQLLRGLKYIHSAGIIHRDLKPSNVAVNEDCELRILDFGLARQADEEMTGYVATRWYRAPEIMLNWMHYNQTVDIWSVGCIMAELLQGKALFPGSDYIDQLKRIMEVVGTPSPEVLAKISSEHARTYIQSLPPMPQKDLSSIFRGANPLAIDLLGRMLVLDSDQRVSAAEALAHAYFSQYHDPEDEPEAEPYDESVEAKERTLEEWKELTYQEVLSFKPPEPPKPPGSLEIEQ
row,SMILES,AC50
1,O=C(/C=C/c1ccc(O)cc1)CC(=O)/C=C/c1ccc(O)cc1,0.293 nM (active)
